Assay results published in a collection of fitness landscapes (doi:10.1016/j.celrep.2020.107928).
In all, about 81,000 sequences were measured (“one-hybrid fitness for binding parS DNA”: median about -0.17, highest 2% from about 0.51 on). Shown is part of a subset that was picked to be rich in the highest values.

B1: Caulobacter ParB omega fusion; a variant is named by its letters at X, in order, B8GW30 (parent)
chain: MESVVVGEPGMSEGRRGLGRGLSALLGEVDAAPAQAPGEQLGGSREAPIEILQRNPDQPRRTFREEDLEDLSNSIREKGVLQPILVRPSPDTAGEYQIVAGERAWRAAQRAGLKTVPIMVRELDDLAVLEIGIIENVQRADLNVLEEALSYKVLMEKFERTQENIAQTIGKSXSHVANXMRLLXLPDEVQSYLVSGELTAXHARAIAAAADPVALAKQIIEGGLSVRETEALARKAPNLSAGKSKGGRPPRVKDTDTQALESDLSSVLGLDVSIDHRGSTGTLTITYATLEQLDDLCNRLTRGI

Variants of: B1
Test: one-hybrid fitness for binding parS DNA (scaled: cognate 1, non-cognate 0); higher = stronger binding
Details: with parS DNA site
Procedure, shortened: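 Bacterial one-hybrid selection in E. coli USO rpoZ- hisB- pyrF- with a HIS3 reporter carrying the site 19 bp from the promoter, screening Caulobacter ParB libraries with four specificity codons randomised (NNS). Cells grew 48 hours at 37°C on M9-minus-histidine plus 0.1 mM IPTG and 5 mM 3-AT. Plasmids before and after selection were Illumina-sequenced, three replicate libraries pooled, and variants under 10 reads dropped. Fitness is the log change in variant-to-wild-type read ratio, rescaled to cognate 1, non-cognate 0.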

one-hybrid fitness for binding parS DNA, 0.319:
RQSM

one-hybrid fitness for binding parS DNA, 0.292:
RQHH

one-hybrid fitness for binding parS DNA, 0.992:
RSAG
RVNG
RVLG

one-hybrid fitness for binding parS DNA, 0.815:
RTKS

one-hybrid fitness for binding parS DNA, 0.702:
RQWT

one-hybrid fitness for binding parS DNA, 0.234:
RVQF

one-hybrid fitness for binding parS DNA, 0.322:
RMPY

one-hybrid fitness for binding parS DNA, 0.421:
RQDY

one-hybrid fitness for binding parS DNA, 0.28:
RQQF

one-hybrid fitness for binding parS DNA, 0.439:
RTKH

one-hybrid fitness for binding parS DNA, 0.324:
RQDM
RVNM

one-hybrid fitness for binding parS DNA, 0.245:
RVLD

one-hybrid fitness for binding parS DNA, ≤ 0.2:
MPYE
MAAF
SSTQ
DFFS
VTNA
QCWG
SHRE
RRHI
TAII
LRVW
AKPV
QKYL
RMPL
RMIP
VWYT
HCQT
TAHC
RTKD
RTVP
PTHK
YTPL
RQHD
RQSR
RQRK
VPNM
PYKG
NCIC
LPKF
GQSM
WYTC
RQQR
RQNQ
RQNE
RQYK
RQGD
NLLR
RPHV
WPRR
VTAC
DHDY
MGLM
DCQR
HLAT
RQCD
RQLR
RQWR
RQCP
RQWF
FMNC
QHYS
AARS
AYIV
GHTQ
WFQV
RDAG
REAG
RPAG
RPEM
VMQS
RGMQ
RGMY
RGMM
RGMN
RGMD
RGMP
PVHI
HKLN
WWDG
RNHR
DEPC
RVWH
RVSR
RVDK
RVNQ
RVDQ
RVWP
AQKQ
HTYC
VSWE
SPNG
LCPA
LGTD
MNAP
PHSE
DQES
NCWT
RCSE
MTTC
RVHK
RVCR
RVHQ
MWSG
WLTK
SYTT
YPIF
ESYW
ARYC
RVQR
RVGR
RVGK

one-hybrid fitness for binding parS DNA, 1.03:
RVHG

one-hybrid fitness for binding parS DNA, 0.301:
RQLM

one-hybrid fitness for binding parS DNA, 1.02:
RCAG
RVYG

one-hybrid fitness for binding parS DNA, 0.347:
RVSM

one-hybrid fitness for binding parS DNA, 0.46:
RVYN

one-hybrid fitness for binding parS DNA, 0.947:
RMIG

one-hybrid fitness for binding parS DNA, 0.768:
RQDT

one-hybrid fitness for binding parS DNA, 1:
RTVS

one-hybrid fitness for binding parS DNA, 0.604:
RGMG

one-hybrid fitness for binding parS DNA, 0.672:
RGMS

one-hybrid fitness for binding parS DNA, 0.266:
RSAF
RVRF

one-hybrid fitness for binding parS DNA, 0.895:
RQQT

one-hybrid fitness for binding parS DNA, 0.387:
RTVN

one-hybrid fitness for binding parS DNA, 0.86:
RQLT

one-hybrid fitness for binding parS DNA, 0.775:
RMPG

one-hybrid fitness for binding parS DNA, 0.349:
RQRM

one-hybrid fitness for binding parS DNA, 0.999:
RVSG
RVQG

one-hybrid fitness for binding parS DNA, 0.982:
RVWG

one-hybrid fitness for binding parS DNA, 0.223:
RMIH

one-hybrid fitness for binding parS DNA, 0.392:
RVRM

one-hybrid fitness for binding parS DNA, 0.318:
RQYM

one-hybrid fitness for binding parS DNA, 0.423:
RVLN

one-hybrid fitness for binding parS DNA, 0.846:
RQCT

one-hybrid fitness for binding parS DNA, 0.213:
RVYP

one-hybrid fitness for binding parS DNA, 0.985:
RMMG

one-hybrid fitness for binding parS DNA, 0.892:
RQHT

one-hybrid fitness for binding parS DNA, 0.955:
RVRG

one-hybrid fitness for binding parS DNA, 0.249:
RQGH
RVCF

one-hybrid fitness for binding parS DNA, 0.849:
RQRT

one-hybrid fitness for binding parS DNA, 0.916:
RQST

one-hybrid fitness for binding parS DNA, 0.889:
RQNT

one-hybrid fitness for binding parS DNA, 0.543:
RGMC

one-hybrid fitness for binding parS DNA, 0.847:
RQGT
RQYT

one-hybrid fitness for binding parS DNA, 0.874:
RVDG

one-hybrid fitness for binding parS DNA, 0.972:
RVCG

one-hybrid fitness for binding parS DNA, 1.01:
RVGG
